Test results taken from PubChem BioAssay (Tox21).
Inconclusive results are not listed. A call without a number means that no potency is given here. Calls of active or inactive are those of the source. Calls follow the shape of the dose curve; as a rule, active = well fitted activation curve with a large enough effect in the signal ratio in the repeat runs, with a control signal flat (not every such curve was filed as active); inconclusive = weak or mixed curves; inactive = flat fitted curve, though single readings scatter; the % refers to the signal ratio.

test: qHTS assay for small molecule activators of the heat shock response signaling pathway (AID 743210); conditions: HeLa HSE-bla reporter, beta-lactamase ratio, 5 h; series mostly up to 62.6 µM
From the text: U.S. Tox21 Program National Center for Advancing Translational Sciences [NCATS] NIH Chemical Genomics Center [NCGC] U.S. Environmental Protection Agency [EPA] National Institutes of Environmental Health Sciences [NIEHS] National Toxicology Program [NTP] U.S. Food and Drug Administration [FDA] Tox21 Assay Overview: Various chemicals, environmental and physiological stress conditions may lead to the activation of heat shock response/ unfolded protein response (HSR/UPR). There are three heat shock transcription factors (HSFs) (HSF-1, -2, and -4) mediating transcriptional regulation of the human HSR. To identify the compounds that activate HSR signaling, HSE-bla HeLa cell line (Invitrogen, Carlsbad, CA, USA) containing a beta-lactamase reporter gene under the control of the heat shock response elements was used to screen the Tox21 10K compound library.
Tox21 Assay Protocol Summary: The CellSensor HSE-bla HeLa cells (Invitrogen, Carlsbad, CA, USA) were dispensed at 1500 cells/6uL/well into 1536-well black wall/clear bottom plates using a Multidrop combi (Thermo Fisher Scientific, Waltham, MA) dispenser. After the assay plates were incubated at 37 C and 5% CO2 overnight, 23 nL of compounds dissolved in DMSO, positive controls or DMSO only was transferred to the assay plate by a Pintool station (Kalypsys, San Diego, CA). The plates were incubated at 37 C for 5 h. After 1 uL of LiveBLAzerTM B/G FRET substrate was added using a Flying Reagent Dispenser (Beckman Coulter, Indianapolis, IN, USA), the plates were incubated at room temperature for 2.5 h, and fluorescence intensity was measured by an Envision plate reader (PerkinElmer, Shelton, CT).

Structure (SMILES)	Potency
CC(=O)OC(c1ccccc1)C(Cl)(Cl)Cl (stereo not given)	inactive
C=CCc1ccc(OC(=O)Cc2ccccc2)c(OC)c1	inactive
Cc1ccccc1	inactive
NP(N)(=O)NC(=O)c1ccc(F)cc1	inactive
C[C@H]1[C@@H]2Cc3ccc(O)cc3[C@@]1(C)CCN2C	inactive
O=C(O)c1cc(I)cc(I)c1I	inactive
SCc1ccccc1	inactive
CCOC(=O)C1OC1(C)c1ccccc1 (stereo not given)	inactive
C#C[C@]1(O)CC[C@H]2[C@@H]3CCC4=CC(=O)CCC4=C3C=C[C@@]21CC	inactive
CCCCCCCCP(=O)(O)O	inactive
CCCCC1C(=O)NC(=O)N(C2CCCCC2)C1=O (stereo not given)	inactive
CCCC[N+](CCCC)(CCCC)CCCC	inactive
FC(F)OC(F)(F)C(F)Cl (stereo not given)	inactive
NCCc1cc(O)c(O)cc1O	inactive
Cc1nc2ccccc2c(=O)n1-c1ccccc1Cl	inactive
CCCC1CCCCN1 (stereo not given)	inactive
N#CC1(N=NC2(C#N)CCCCC2)CCCCC1	inactive
CC[N+]1(CCOC(=O)C(O)(c2ccccc2)c2ccccc2)CCCCC1	inactive
CC(Oc1cccc(Cl)c1)C(=O)O (stereo not given)	inactive
OCC1CO1 (stereo not given)	inactive

Structure (SMILES)	Potency
C[Si](Cn1cncn1)(c1ccc(F)cc1)c1ccc(F)cc1	inactive
CC(C)CCCCCCCOC(=O)c1ccccc1C(=O)OCCCCCCCC(C)C	inactive
CCc1cnc(C2=NC(C)(C(C)C)C(=O)N2)c(C(=O)O)c1 (stereo not given)	inactive
CCc1ccccc1N	inactive
COc1ccc(C(O)(c2cncnc2)C2CC2)cc1 (stereo not given)	inactive
O=C(O)c1cc(Cl)ccc1Cl	inactive
CC(C)CCON=O	inactive
CC(C)(C)OOC(C)(C)CCC(C)(C)OOC(C)(C)C	inactive
C=CCN1C[C@H](C)N([C@H](c2ccc(C(=O)N(CC)CC)cc2)c2cccc(OC)c2)C[C@H]1C	inactive
C=CCc1ccccc1O	inactive
CCOP(=O)(SC(C)CC)N1CCSC1=O (stereo not given)	inactive
C[C@H](N)[C@H](O)c1ccc(O)c(O)c1	inactive
CCC1(CCC(C)C)C(=O)NC(=O)NC1=O	inactive
CCC(C)(C)O	inactive
CC(C)c1ccc(NC(=O)N(C)C)cc1	inactive
C#CC(O)(C=CCl)CC (stereo not given)	inactive
Nc1cc(Cl)cc(C(=O)O)c1Cl	inactive
N#CC(C#N)=C(C#N)C#N	inactive
Cc1cccc(C)c1NC1=NCCCS1	inactive
CCC1(C2=NCCN2)Cc2ccccc2O1 (stereo not given)	inactive
